Measurements taken from the supplement of paper PMC8728848.
The sample as a whole holds a higher share of the strongest signals than the screen did.

Key:
Test in all cases: glycan array binding signal (z-score within array); higher = stronger binding
Conditions in all cases: glycan notation: IUPAC condensed, linker removed
Fuc(a1-2)Gal(b1-4)Glc = target: Fuc(a1-2)Gal(b1-4)Glc
How it was run: (§1)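 The binding signal is a Z-score computed within each array. Data were drawn from 3228 arrays in the Consortium for Functional Glycomics database, restricted to those with a known protein sequence. Scores were averaged over arrays of the same protein sequence at different concentrations or buffers, and over linkers, and negative values can be taken as non-binding.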

Fuc(a1-2)Gal(b1-4)GlcNAc = target: Fuc(a1-2)Gal(b1-4)GlcNAc
How it was run: as §1

[1] = target: Fuc(a1-2)Gal(b1-4)GlcNAc(b1-3)Gal(b1-4)GlcNAc(b1-3)Gal(b1-4)GlcNAc
How it was run: as §1

Fuc(a1-3)GlcNAc = target: Fuc(a1-3)GlcNAc
How it was run: as §1

[2] = target: Gal(a1-3)Gal(b1-4)[Fuc(a1-3)]GlcNAc
How it was run: as §1

[3] = target: Gal(b1-3)[Neu5Ac(a2-6)]GlcNAc(b1-4)Gal(b1-4)Glc
How it was run: as §1

Gal(b1-4)Glc6S = target: Gal(b1-4)Glc6S
How it was run: as §1

Gal3S(b1-3)GalNAc = target: Gal3S(b1-3)GalNAc
How it was run: as §1

Gal4S(b1-4)GlcNAc = target: Gal4S(b1-4)GlcNAc
How it was run: as §1

Gal6S(b1-4)Glc = target: Gal6S(b1-4)Glc
How it was run: as §1

GalNAc(a1-3)Gal = target: GalNAc(a1-3)Gal
How it was run: as §1

[4] = target: Neu5Ac(a2-3)Gal(b1-3)[Fuc(a1-4)]GlcNAc
How it was run: as §1

[5] = target: Neu5Ac(a2-3)Gal(b1-4)GlcNAc
How it was run: as §1

[6] = target: Neu5Ac(a2-3)Gal(b1-4)[Fuc(a1-3)]GlcNAc(b1-3)Gal(b1-4)[Fuc(a1-3)]GlcNAc(b1-3)Gal(b1-4)[Fuc(a1-3)]GlcNAc
How it was run: as §1

[7] = target: Neu5Ac(a2-8)Neu5Ac(a2-8)Neu5Ac(a2-3)Gal(b1-4)Glc
How it was run: as §1

[8] = target: Neu5Gc(a2-3)Gal(b1-3)[Fuc(a1-4)]GlcNAc
How it was run: as §1

[9] = target: Neu5Gc(a2-3)Gal(b1-4)GlcNAc
How it was run: as §1

[10] = target: Neu5Gc(a2-6)Gal(b1-4)GlcNAc
How it was run: as §1

[11] = target: Fuc(a1-2)[Gal(a1-3)]Gal(b1-4)GlcNAc
How it was run: as §1

[12] = target: Fuc(a1-3)[Gal(b1-4)]GlcNAc(b1-2)Man(a1-6)[Gal(b1-4)GlcNAc(b1-2)Man(a1-3)]Man(b1-4)GlcNAc(b1-4)GlcNAc
How it was run: as §1

[13] = target: Fuc(a1-3)[Gal(b1-4)]GlcNAc(b1-4)Gal(b1-4)[Fuc(a1-3)]GlcNAc
How it was run: as §1

Gal(a1-3)GalNAc = target: Gal(a1-3)GalNAc
How it was run: as §1

[14] = target: Gal(b1-3)[Fuc(a1-4)]GlcNAc
How it was run: as §1

[15] = target: Gal(b1-4)GalNAc(a1-3)[Fuc(a1-2)]Gal(b1-4)GlcNAc
How it was run: as §1

Gal(b1-4)GlcNAc = target: Gal(b1-4)GlcNAc
How it was run: as §1

[16] = target: Gal(b1-4)GlcNAc(b1-2)Man(a1-3)[Gal(b1-4)GlcNAc(b1-2)Man(a1-6)]Man(b1-4)GlcNAc(b1-4)GlcNAc
How it was run: as §1

[17] = target: Gal(b1-4)GlcNAc(b1-3)Gal(b1-3)GlcNAc
How it was run: as §1

Glc(a1-6)Glc(a1-6)Glc = target: Glc(a1-6)Glc(a1-6)Glc
How it was run: as §1

GlcA(b1-6)Gal = target: GlcA(b1-6)Gal
How it was run: as §1

[18] = target: GlcNAc(b1-2)Gal(b1-3)GalNAc
How it was run: as §1

[19] = target: Man(a1-3)[Man(a1-6)]Man(b1-4)GlcNAc(b1-4)GlcNAc
How it was run: as §1

Man(a1-6)Man = target: Man(a1-6)Man
How it was run: as §1

[20] = target: Neu5Ac(a2-3)Gal(b1-4)GlcNAc(b1-2)Man(a1-3)[GlcNAc(b1-2)Man(b1-4)GlcNAc(b1-2)Man(a1-6)]Man(b1-4)GlcNAc(b1-4)GlcNAc
How it was run: as §1

[21] = target: Neu5Ac(a2-3)Gal(b1-4)GlcNAc(b1-2)Man(a1-3)[Neu5Ac(a2-6)Gal(b1-4)GlcNAc(b1-2)Man(a1-6)]Man(b1-4)GlcNAc(b1-4)GlcNAc
How it was run: as §1

[22] = target: Neu5Ac(a2-6)Gal(b1-4)GlcNAc
How it was run: as §1

Neu5Ac(b2-6)GalNAc = target: Neu5Ac(b2-6)GalNAc
How it was run: as §1

[23] = target: Neu5Gc(a2-3)Gal(b1-4)[Fuc(a1-3)]GlcNAc
How it was run: as §1

B1: RegIIIbeta (Mus musculus), P35230 (protein)
chain: MLPPTACSVMSWMLLSCLMLLSQVQGEDSLKNIPSARISCPKGSQAYGSYCYALFQIPQTWFDAELACQKRPGGHLVSVLNSAEASFLSSMVKRTGNSYQYTWIGLHDPTLGAEPNGGGWEWSNNDVMNYFNWERNPSTALDRAFCGSLSRASGFLKWRDMTCEVKLPYVCKFTG
- glycan array binding signal (z-score) (Fuc(a1-2)Gal(b1-4)Glc): -0.114
- glycan array binding signal (z-score) (Fuc(a1-2)Gal(b1-4)GlcNAc): -0.116
- glycan array binding signal (z-score) [1]: 0.15
- glycan array binding signal (z-score) (Fuc(a1-3)GlcNAc): -0.114
- glycan array binding signal (z-score) [2]: -0.098
- glycan array binding signal (z-score) [3]: -0.105
- glycan array binding signal (z-score) (Gal(b1-4)Glc6S): -0.119
- glycan array binding signal (z-score) (Gal3S(b1-3)GalNAc): -0.124
- glycan array binding signal (z-score) (Gal4S(b1-4)GlcNAc): 0.188
- glycan array binding signal (z-score) (Gal6S(b1-4)Glc): -0.116
- glycan array binding signal (z-score) (GalNAc(a1-3)Gal): -0.109
- glycan array binding signal (z-score) [4]: -0.103
- glycan array binding signal (z-score) [5]: -0.071
- glycan array binding signal (z-score) [6]: 0.086
- glycan array binding signal (z-score) [7]: -0.118
- glycan array binding signal (z-score) [8]: 0.106
- glycan array binding signal (z-score) [9]: -0.116
- glycan array binding signal (z-score) [10]: -0.122

B2: Codakine (Codakia orbicularis), Q3KVL7_9BIVA (protein)
chain: MKILVAVFLVLVVVGTAAAGCPDGWTQFLDLCYIYQSAKASWASAQSSCQALGGILAEPDTACENEVLIHMCRENGDAGSFGPWLGGQKVGGAWQWSSSGAAFDYLRWGPNEPNNSGGNEDCLHYNWLSWNDLRCHYQASYLCQRAAE
- glycan array binding signal (z-score) (Fuc(a1-2)Gal(b1-4)Glc): -0.26
- glycan array binding signal (z-score) [1]: -0.235
- glycan array binding signal (z-score) [11]: -0.342
- glycan array binding signal (z-score) [12]: 6.48
- glycan array binding signal (z-score) [13]: -0.321
- glycan array binding signal (z-score) (Gal(a1-3)GalNAc): -0.298
- glycan array binding signal (z-score) [14]: -0.203
- glycan array binding signal (z-score) [15]: -0.419
- glycan array binding signal (z-score) (Gal(b1-4)GlcNAc): -0.3
- glycan array binding signal (z-score) [16]: 4.02
- glycan array binding signal (z-score) [17]: -0.239
- glycan array binding signal (z-score) (Glc(a1-6)Glc(a1-6)Glc): -0.317
- glycan array binding signal (z-score) (GlcA(b1-6)Gal): -0.302
- glycan array binding signal (z-score) [18]: -0.276
- glycan array binding signal (z-score) [19]: 4.3
- glycan array binding signal (z-score) (Man(a1-6)Man): 0.449
- glycan array binding signal (z-score) [4]: -0.34
- glycan array binding signal (z-score) [20]: 4.82
- glycan array binding signal (z-score) [21]: 4.57
- glycan array binding signal (z-score) [22]: -0.224
- glycan array binding signal (z-score) (Neu5Ac(b2-6)GalNAc): -0.238
- glycan array binding signal (z-score) [8]: -0.265
- glycan array binding signal (z-score) [23]: -0.234
- glycan array binding signal (z-score) [10]: -0.289
